From PubChem BioAssay AID652042 (Broad Institute, 2013)
About 350 (32%) of roughly 1,100 compounds were called active. A selection follows. Measured potencies and affinities stand elsewhere. Values without a mark were called inactive. How the calls were made is not given here.

Assay: viability loss in CEM21 cells – cell-based, CellTiter-Glo luminescence, cherry-picked, cytotoxicity control for viral fusion inhibitor project, dose response (AID 652042)
Conditions: CellTiter-Glo ATP luminescence, 24 h; series mostly up to 35 µM; activity change, negative = cytotoxicity: at the top concentration

Row | SMILES | activity change, negative = cytotoxicity
1 | COc1ccc(S(=O)(=O)N2CCCCC2)cc1NC(=O)Cc1sc(C)nc1-c1ccc(F)cc1 | -10.2%
2 | COc1ccc(S(=O)(=O)N2CCCCC2)cc1NC(=O)CCCOc1ccc(C)cc1 | -3.13%
3 | COc1ccc(NC(=O)c2cc(CC(C)C)nc3ccccc23)cc1 | -6.15%
4 | CC[C@@]12C(=O)N(c3cccc(F)c3)C(=O)N1[C@H](c1ccc(Cl)cc1)[C@@H]1C(=O)N(C3CCCCC3)C(=O)[C@@H]12 | -6.08% [at 16 µM]
5 | Nc1ccc(-c2nc3ccc(C(=O)O)cc3s2)cc1 | -6.13%
6 | COc1ccccc1CNC(=O)C[C@H]1C[C@@H]2c3cc(NC(=O)c4cccnc4)ccc3O[C@@H]2[C@@H](CO)O1 | 1.35%
7 | COC(=O)c1c(C)oc(C)c1S(=O)(=O)NC(c1ccccc1)c1ccccc1 | -17.2%
8 | Cc1cc(Oc2ccc(C#N)cc2)nc(NCc2ccccc2)n1 | -6.37%
9 | Cc1cc(C)n2nc(NCc3cccc(Br)c3)nc2n1 | 2.96%
10 | COc1ccc(Nc2c(CCc3ccccc3)nc3nc(C)cc(C)n23)cc1 | -13.6%
11 | CCOc1ccc(C(C)=O)cc1COC(=O)c1ccccc1C(=O)N(C)Cc1ccccc1 | -12.8%
12 | Cc1ccc(Cn2ncc3c(N4CCN(c5ccc(C)cc5)CC4)ncnc32)cc1 | -14.1%
13 | Clc1ccc(OCCN2CCN(c3ncnc4sccc34)CC2)cc1 | -22.9%
14 | O=C(COC(=O)c1cccc(S(=O)(=O)N2CCOCC2)c1)NCc1ccccc1 | 3.87%
15 | CSc1ncccc1C(=O)OCC(=O)Nc1ccc(C)c(S(=O)(=O)N2CCOCC2)c1 | -3.73%
16 | COc1ccc(S(=O)(=O)Nc2ccc3c(c2)CC(=O)N([C@H](C)CO)C[C@H](C)[C@H](CN(C)S(=O)(=O)c2ccccc2)O3)cc1 | -3.72%
17 | Cc1noc(C)c1S(=O)(=O)N(C)C[C@H]1Oc2ccc(NC(=O)Nc3ccccc3)cc2CC(=O)N([C@H](C)CO)C[C@H]1C | -4.33%
18 | C=CC[n+]1c(-c2ccc(OC)c(OC)c2)csc1NNC(=O)Nc1ccccc1 | -25.3%
19 | C=C1CCN([C@@H](CC(C)C)C(=O)Nc2ccc(OC)cc2)S(=O)(=O)c2ccccc21 | 5.42%
20 | Cc1nn(C)c(Cl)c1NC(=O)OCc1ccc(Cl)cc1Cl | -12%
21 | O=C(Nc1ccc(Cl)cn1)C1CCCN1S(=O)(=O)c1cccc2ccccc12 (stereo not drawn) | -21.3%
22 | CC(Cl)=CCn1c(NCCc2ccccc2)nc2c1c(=O)n(C)c(=O)n2C | -29.5%
23 | CNc1nc2c(c(=O)n(C)c(=O)n2C)n1Cc1ccccc1 | -9.49%
24 | O=C(N[C@@H]1CC[C@H](CCNS(=O)(=O)c2ccc(F)cc2)O[C@@H]1CO)C1CC1 | 0.073%
25 | CCOC(=O)C1CCCN(Cc2nc(N)nc(Nc3ccc(OC)cc3)n2)C1 (stereo not drawn) | -12.6%
26 | O=C(CN1C(=O)c2ccccc2S1(=O)=O)c1ccccc1Cl | -3.58%
27 | C[C@H](CO)N1C[C@H](C)[C@H](CN(C)S(=O)(=O)c2ccccc2)Oc2ccc(NS(=O)(=O)c3ccc(F)cc3)cc2CC1=O | -0.651%

Row | SMILES | activity change, negative = cytotoxicity
28 | C[C@@H]1CN([C@H](C)CO)C(=O)c2cccc(NS(=O)(=O)c3ccc(Cl)cc3)c2O[C@H]1CN(C)CC1CCCCC1 | -2.85% [at 30 µM]
29 | C[C@H](CO)N1C[C@H](C)[C@H](CN(C)S(=O)(=O)c2ccc(F)cc2)Oc2ccc(NS(=O)(=O)c3ccccc3)cc2CC1=O | -5.45%
30 | C[C@H]1CN([C@@H](C)CO)C(=O)c2cc(NS(C)(=O)=O)ccc2O[C@@H]1CN(C)Cc1ccc(Cl)c(Cl)c1 | -1.47%
31 | C[C@@H]1CN([C@H](C)CO)C(=O)c2cccc(NS(=O)(=O)c3ccc(F)cc3)c2O[C@@H]1CN(C)Cc1ccc(C(F)(F)F)cc1 | -11.4%
32 | Cc1ccc(S(=O)(=O)Nc2ccc3c(c2)CC(=O)N([C@H](C)CO)C[C@H](C)[C@H](CN(C)S(=O)(=O)c2ccccc2)O3)cc1 | -9.65%
33 | C[C@H](CO)N1C[C@H](C)[C@H](CN(C)C(=O)Nc2ccccc2)Oc2c(NS(=O)(=O)c3ccc(F)cc3)cccc2C1=O | -3.16%
34 | C[C@H]1CN([C@@H](C)CO)C(=O)c2cccc(NS(=O)(=O)c3ccc(Cl)cc3)c2O[C@@H]1CN(C)Cc1ccc(C(F)(F)F)cc1 | -13.6%
35 | Clc1ccc2c(c1)C(C1=NCCN1)c1ccccc1CS2 (stereo not drawn) | -15.6%
36 | C[C@@H]1CN([C@@H](C)CO)C(=O)c2cc(NC(=O)c3ccccc3)ccc2O[C@@H](C)CCCCO[C@H]1CN(C)Cc1ccc(C(=O)O)cc1 | 1.47%
37 | CC1CCC(NC(=O)CCn2ccc3cc(S(=O)(=O)N4CCCC4)ccc32)CC1 (stereo not drawn) | -18.3%
38 | Cc1cc(C)c(S(=O)(=O)N2CCCCC2)cc1N(C)S(=O)(=O)c1ccc(Cl)cc1 | -16.3%
39 | CC(=O)C1=C(C)N(Cc2ccc(Br)cc2)C(=S)NC1c1cccc(Cl)c1 (stereo not drawn) | -10.7%
40 | COc1ccc(C2=Nn3c(nnc3-c3ccncc3)SC2)cc1 | -22%
41 | C=CCN(Cc1ccc(OC)c(OC)c1)C(=O)c1cc2cc(F)ccc2[nH]1 | -19.6%
42 | COc1ccc(-c2noc(CCCC(=O)O)n2)cc1 | 8.19%
43 | COc1cccc(NC(=O)Nc2cccc(C(=O)O)c2)c1 | -5.58%
44 | CN(C)c1ccc(O)c2c1CC1CC3[C@@H](N(C)C)C(=O)C(C(N)=O)=C(O)[C@]3(O)C(=O)C1=C2O (stereo partly drawn) | -24.2%
45 | CC1(C)CC2CC(C)(CN2S(=O)(=O)c2cccc(C(=O)OCC(=O)NC(N)=O)c2)C1 (stereo not drawn) | -6.27%
46 | COc1ccccc1C(=O)NC(CCSC)C(=O)N1CCN(C/C=C/c2ccccc2)CC1 (stereo not drawn) | -15.2%
47 | COCCn1c(=S)[nH]c2cc(C(=O)N3CCN(Cc4ccc5c(c4)OCO5)CC3)ccc2c1=O | -10.4%
48 | CCCCCn1c(=O)[nH]c2cc(C(=O)N3CCN(Cc4ccc5c(c4)OCO5)CC3)ccc2c1=O | -15.4%
49 | NC(=O)c1sc2nc3c(c(-c4cccs4)c2c1N)CCCCC3 | 4.65%
50 | C[C@H]1CN([C@@H](C)CO)C(=O)c2c(c3ccccc3n2C)-c2ccccc2CO[C@H]1CN(C)C(=O)CCC(F)(F)F | -16%
51 | Cc1ccc(S(=O)(=O)N(C)C[C@@H]2Oc3ccc(NS(=O)(=O)c4c(C)noc4C)cc3CC(=O)N([C@H](C)CO)C[C@@H]2C)cc1 | 3.56%
52 | C[C@H](CO)N1C[C@H](C)[C@H](CN(C)S(=O)(=O)c2ccccc2)Oc2ncc(/C=C/c3ccccc3)cc2C1=O | -19.8%
53 | CCOC(=O)[C@@H]1[C@H]2COc3ccc(Br)cc3[C@@H]2N2C(=O)N(c3ccccc3)C(=O)[C@@]12C | -5.89%
